HT1080 IDH1KD tx: kills HT-1080 cells with IDH1 knockdown; HT-1080 IDH1 knockdown viability, ATP luminescence, 48 h; Potency, µM (highest dose often 46.1 µM), for the others: at the highest dose activity, negative = toxicity, actives largely listed as cytotoxic; 2% of 360,000 active; AID 686971;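 note: 0% = DMSO wells and -100% = cell-free medium wells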
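Assay cells: HT-1080 with IDH1 knockdown, 750 per well, RPMI/5% FBS. Exposure: 48 h at 37 °C following 2 h pre-incubation. Read: CellTiter-Glo luminescence; fitted concentration-response, curve class assigned.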
KB-V1 MDR tox: KB-V1 MDR subline cytotoxicity | KB-V1 MDR cells viability, CellTiter-Glo, 72 h | Potency, µM (doses to about 46.1 µM), most hits filed as cytotoxic | 3.4% of 400,000 active | AID 1347076; note: % is set by controls: 0 for no effect and ±100 for the full control effect; nearly all actives have a fitted effect of over 60% in size
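Cytotoxicity via CellTiter-Glo luminescence after 72 h compound exposure at 37 degrees C. Cells: drug-selected KB-V1 line, DMEM phenol-red free plus 10% FBS. Compounds tested at multiple concentrations; normalized data fitted to concentration-effect curves.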
MCF10A rerep: DNA re-replication induction in MCF 10a cells; MCF 10A DNA re-replication, Hoechst nuclear intensity, 48 h; Potency, µM (titrated, usually from 46.1 µM), without a hit: top-dose activity, positive = re-replication, hits mostly activators; 2.9% of 350,000 active; AID 624296; note: % of control where 0% means no effect; nearly all actives have a fitted effect of over 50% in size
SW480 rerep: induces DNA re-replication in SW480 colon adenocarcinoma cells; SW480 DNA re-replication, Hoechst DNA content imaging, 48 h; Potency, µM (top dose mostly 46.1 µM), without a hit: top-dose re-replication activation, usual class: activators; 1.8% of 340,000 active; note: % of control where 0% means no effect; nearly all actives have a fitted effect of over 55% in size
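Readout is total intensity of Hoechst-stained nuclei, excited at 405 nm and collected at 500-530 nm. Compound treatment lasted 48 hr at 37 C in 5% CO2 before staining.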
HT1080-NT tox: kills 2HG-producing HT-1080-NT fibrosarcoma cells; Potency, µM (doses to about 46.1 µM), inactives show top-dose activity, negative = less viability, most hits filed as cytotoxic; 1.6% of 360,000 active; HT-1080-NT fibrosarcoma viability, CellTiter-Glo ATP luminescence, 48 h;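 note: NT is the 2HG producing partner of a matched IDH1 knockdown line; 0% = DMSO-treated cells and -100% = media-only wells without cells; nearly all actives have a fitted effect of over 55% in size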
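HT-1080-NT fibrosarcoma cells (2HG-overproducing), 750 cells/well in RPMI with 5% FBS, dosed after 2 h and incubated 48 h at 37C. CellTiter-Glo luminescence normalized to DMSO and no-cell wells; concentration-response curves fitted and classed.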
KB-3-1 cytotox: kills parental KB-3-1 adenocarcinoma cells | KB-3-1 viability, CellTiter-Glo ATP luminescence, 72 h | Potency, µM (doses to about 46.1 µM), actives largely listed as cytotoxic | 1.4% of 400,000 active; note: % is set by controls: 0 for no effect and ±100 for the full control effect; nearly all actives have a fitted effect of over 60% in size
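72 h, 37 °C compound treatment of KB-3-1 parental cells; CellTiter-Glo added, 10 min, luminescence read. Data corrected against DMSO-only plates and normalized before curve fitting.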
Starred values were filed as active, the others as inactive; ! = a repeat was not active; [ ] = remark or other dose. This is a sample that favours compounds with a hit; in the whole collection about 7.9% have one here. Calls come from the whole dose curve; as a rule, active = well fitted curve in the direction sought with a large enough effect; inconclusive = small, poorly fitted or top-dose-only effect, or another doubt; inactive = no such curve, though single readings can be large; an effect the other way counts as inactive or inconclusive. Potency is the fitted concentration of half-maximal effect.

Screening CCn1c(SCc2nc(-c3ccc(OC)c(OC)c3)no2)nnc1-c1cccs1 returned HT1080 IDH1KD tx -25.1%, KB-V1 MDR tox 9.2µM*, MCF10A rerep 15.5%, SW480 rerep -0.4%, HT1080-NT tox 0.2% and KB-3-1 cytotox inactive.
CCc1nc2ccccc2n1Cc1ccccc1OC was read as HT1080 IDH1KD tx -0.8%[9.24 µM], KB-V1 MDR tox 14.6µM*, MCF10A rerep 2.8%, SW480 rerep -5.5%, HT1080-NT tox -19.6% and KB-3-1 cytotox inconclusive.
O=C(CCN1C(=O)C2C3C=CC(C4CC34)C2C1=O)Oc1cccc2cccnc12 (stereo not given) was read as HT1080 IDH1KD tx 1.26µM*, KB-V1 MDR tox inactive, MCF10A rerep inconclusive, SW480 rerep inconclusive, HT1080-NT tox 2µM* and KB-3-1 cytotox inactive.
Screening Cc1ccccc1NC(=O)CSCn1nnc2c(=O)[nH]c(Cc3ccc(F)cc3)nc21 returned KB-V1 MDR tox inactive and KB-3-1 cytotox inactive.
O=C(Nc1ccc(OC(F)F)c(Cl)c1)Nc1ccc2c(c1)OCO2 was read as HT1080 IDH1KD tx inconclusive, KB-V1 MDR tox inconclusive, MCF10A rerep inconclusive, SW480 rerep -4.3%, HT1080-NT tox -24.3% and KB-3-1 cytotox inconclusive.
Screening CC(C)c1ccc(CN2CCC2(C)C(=O)Nc2ccc3c(c2)OCO3)cc1 (stereo not given) returned HT1080 IDH1KD tx inconclusive, KB-V1 MDR tox inconclusive, HT1080-NT tox inconclusive and KB-3-1 cytotox 16.4µM*.
For N#Cc1cccnc1N1CCN(C(C(=O)NC2CCCC2)c2ccco2)CC1 (stereo not given) the results were HT1080 IDH1KD tx 12.9%, KB-V1 MDR tox inconclusive, HT1080-NT tox 19.9% and KB-3-1 cytotox inactive.
`COc1ccc(OCCCC(=O)Nc2cccc([N+](=O)[O-])c2)cc1` gave HT1080 IDH1KD tx 3.6%, KB-V1 MDR tox inconclusive, MCF10A rerep 27.7%, SW480 rerep inconclusive, HT1080-NT tox 0.1% and KB-3-1 cytotox inactive.
Screening CN1C=C/C(=C\c2cc[n+](C)c3ccccc23)c2ccccc21 returned HT1080 IDH1KD tx 6.51µM*, KB-V1 MDR tox inactive, MCF10A rerep 0.581µM*, SW480 rerep -23.5%, HT1080-NT tox inconclusive and KB-3-1 cytotox inactive.
For Cc1cc(C(=O)NCc2ccccc2Cl)c2c(C)nn(-c3ccccc3)c2n1 the results were KB-V1 MDR tox inconclusive and KB-3-1 cytotox inactive.
`O=C(CNC(=S)NC(=O)c1ccc(Br)o1)c1ccccc1` gave HT1080 IDH1KD tx -0.9%, KB-V1 MDR tox inactive, MCF10A rerep 6.51µM*, SW480 rerep 20.6µM*, HT1080-NT tox -1.2% and KB-3-1 cytotox inactive.
For COc1cccc2c(=O)c3c(cnn3C)n(C)c12 the results were HT1080 IDH1KD tx -7.9%, KB-V1 MDR tox 20.6µM*, MCF10A rerep inconclusive, SW480 rerep 23.8%, HT1080-NT tox -3.4% and KB-3-1 cytotox inactive.
`CC(CCc1ccccc1)NC(=O)c1ccc(NC(=O)c2cccc(Br)c2)cc1` (stereo not given) gave HT1080 IDH1KD tx -12.9%, KB-V1 MDR tox 2.06µM*, MCF10A rerep 18.4µM*, SW480 rerep inconclusive, HT1080-NT tox -4.9% and KB-3-1 cytotox inactive.
Screening Nc1ccccc1SSc1ccccc1N returned HT1080 IDH1KD tx 23.1µM*, KB-V1 MDR tox inactive, MCF10A rerep 15.5%, SW480 rerep 5.9%, HT1080-NT tox inconclusive and KB-3-1 cytotox inactive.
For CC(C)C[C@H]1CN(CCCC[C@@H]2CNC(=O)C(=O)N2CCc2ccccc2)C(=O)C(=O)N1Cc1ccccc1 the results were HT1080 IDH1KD tx inconclusive, KB-V1 MDR tox inactive, HT1080-NT tox 15.1% and KB-3-1 cytotox inactive.
`CCN(CC)C(c1ccc(F)cc1)c1nnnn1C1CCCCC1` (stereo not given) gave HT1080 IDH1KD tx 0.8%, KB-V1 MDR tox inactive, MCF10A rerep 1.5%, SW480 rerep -13.5%, HT1080-NT tox 1.9% and KB-3-1 cytotox inactive.
For COc1ccc(NC(=S)Nc2ccccc2)c(OC)c1 the results were HT1080 IDH1KD tx -1.4%, KB-V1 MDR tox inactive, MCF10A rerep 0.3%, SW480 rerep 8.7%, HT1080-NT tox 1.0% and KB-3-1 cytotox inactive.
Screening COc1cccc(-c2cc3nc(-c4ccccc4)cc(=O)n3[nH]2)c1 returned HT1080 IDH1KD tx 1.3µM*, KB-V1 MDR tox 4.61µM*, MCF10A rerep inconclusive, SW480 rerep 21.7%, HT1080-NT tox 1.46µM* and KB-3-1 cytotox 5.8µM*.
Screening Cc1cc(=O)[nH]c2ccc(Cl)cc12 returned HT1080 IDH1KD tx 2.3%, KB-V1 MDR tox inconclusive, MCF10A rerep -0.3%, SW480 rerep -2.8%, HT1080-NT tox 3.7% and KB-3-1 cytotox 2.31µM*.
Screening Cc1ccc(-n2c(-c3ccccc3)n[nH]c2=S)cc1 returned HT1080 IDH1KD tx 10.6%, KB-V1 MDR tox inactive, MCF10A rerep 3.8%, SW480 rerep 5.7%, HT1080-NT tox 14.7% and KB-3-1 cytotox inactive.
Cc1cccnc1NC(=O)c1c(O)c2ccccc2n(C)c1=O was read as HT1080 IDH1KD tx -29.5%, KB-V1 MDR tox 7.31µM*, MCF10A rerep inconclusive, SW480 rerep 13.0%, HT1080-NT tox inconclusive and KB-3-1 cytotox inactive.
`O=C(COC(=O)c1ccccc1[N+](=O)[O-])NCCCc1ccccc1` gave HT1080 IDH1KD tx -3.5%, KB-V1 MDR tox inactive, MCF10A rerep 18.4µM*, SW480 rerep -15.0%, HT1080-NT tox 13.0% and KB-3-1 cytotox inactive.
For CNc1nc(N2CCCN(C)CC2)nc2cc(OC)c(OC)cc12 the results were HT1080 IDH1KD tx -18.9% and HT1080-NT tox -9.7%.
`CCOc1ccc(CCNC(=O)Cn2nc(CC)n3c(cc4c(OC)cccc43)c2=O)cc1OCC` gave KB-V1 MDR tox inactive and KB-3-1 cytotox inactive.
For COc1cc(NC(=O)c2nccn2C)cc(C(=O)Nc2cccc(C(F)(F)F)c2)c1 the results were HT1080 IDH1KD tx inconclusive, KB-V1 MDR tox 4.11µM*!, MCF10A rerep 5.6%, SW480 rerep inconclusive, HT1080-NT tox inconclusive and KB-3-1 cytotox inactive.

Assay outcomes from PubChem BioAssay.
